# Shown are actives, neighbours in structure and some others; about 19% of the full set was active somewhere.
# Chronic BCR inh: inhibitors of chronic active B-cell receptor signaling; Potency, µM (highest dose often 46.1 µM), for the others: at the top dose activity change, negative = inhibition, hits mostly inhibitors; ABC-DLBCL IkBa-CBG/CBR reporter, luminescence ratio, 4 h; 0.05% of 340,000 active; active means well fitted inhibition curve with a large enough effect in the signal ratio, with a control signal flat, not every such curve was filed as active; inconclusive means small, poorly fitted or top-dose-only effect, or effect the other way, or a change in a side signal; the % refers to the signal ratio;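 further: potency means the concentration at half of the fitted maximal effect; plate controls were basal doxycycline-induced cells for no effect and cells given 10 µM MG132 for full effect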
#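 Compounds up to 46 uM were incubated four hours with TMD8 cells whose green CBG68 luciferase is fused to IkappaBalpha; red CBR luminescence normalised the signal, and concentration-effect curves were fitted to fusion, red and ratio data.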
# TDP1 cell noCPT: qHTS for Inhibitors of human tyrosyl-DNA phosphodiesterase 1 (TDP1): qHTS in cells in absence of CPT; Potency, µM (top dose mostly 46.2 µM), for inactives: top-dose activity change, negative = growth inhibition, hits mostly inhibitors; 15% of 420,000 active; DT40 Tdp1-/- hTDP1 cells, no CPT, ATP luminescence, 48 h; AID 686978, 2013; further: potency means the concentration at half of the fitted maximal effect; on the % scale 0 is the no-effect control and ±100 the full control effect; nearly all actives have a fitted effect of over 55% in size
#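 Stably hTDP1-transfected Tdp1-null chicken DT40 cells were treated with library compounds minus camptothecin and grown for at least 48 hr at 37 °C, after which cellular ATP was quantified by luminescence.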
# MCF10A rereplic: DNA re-replication induction in MCF 10a cells | MCF 10A DNA re-replication, Hoechst nuclear intensity, 48 h | Potency, µM (top dose mostly 46.1 µM), without a hit: top-dose activity, positive = re-replication, actives largely listed as activators | 2.9% of 350,000 active | AID 624296; further: potency means the concentration at half of the fitted maximal effect; % of control where 0% means no effect; nearly all actives have a fitted effect of over 50% in size
# IL1B secr inh: inflammasome signaling inhibition, IL-1 beta readout; THP-1 LPS/ATP IL-1B secretion, AlphaLISA, 16 h; hits give low values; activity change, % at 57.5 µM; 4.7% of 360,000 active; in the data active means activity change below about -50%; inconclusive means mostly about -30% to -49%; further: on the % scale 0 is the no-effect control and ±100 the full control effect
#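 THP-1 cells pretreated 1 hr with compounds (up to 57.5 uM final), then stimulated with LPS (250 ng/mL final) plus ATP (1.25 mM final); secreted IL-1B measured by AlphaLISA after 16 hr, decreased signal indicating inhibition.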
# SW480 rereplic: DNA re-replication induction in SW480 cells. SW480 DNA re-replication, Hoechst DNA content imaging, 48 h. Potency, µM (doses to about 46.1 µM), without a hit: top-dose re-replication activation, most hits filed as activators. 1.8% of 340,000 active. AID 624297; further: potency means the concentration at half of the fitted maximal effect; % of control where 0% means no effect; nearly all actives have a fitted effect of over 55% in size
#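 Hoechst fluorescence of nuclei (405 nm excitation, 500-530 nm emission) measured by plate-scanning imager after 48 hr compound exposure at 37 C; re-replication scored as increased number of nuclei with elevated intensity.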
# DT40 TDP1 CPT: DT40-hTDP1 cell growth loss with CPT; chicken DT40 Tdp1-/-;hTDP1 cells + 20 nM CPT, ATP luminescence, 48 h; Potency, µM (titrated, usually from 46.2 µM), inactives show at the highest dose activity change, negative = growth inhibition, actives largely listed as inhibitors; 12% of 420,000 active; AID 686979; further: potency means the concentration at half of the fitted maximal effect; on the % scale 0 is the no-effect control and ±100 the full control effect; nearly all actives have a fitted effect of over 55% in size
#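 Cell growth measured by CellTiter-Glo luminescence after a minimum 48 h, 37 C compound exposure with 20 nM CPT in Tdp1-knockout DT40 cells stably expressing hTDP1, seeded 400/well; qHTS titration format.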
# The depositor's hits bear a star; ? = inconclusive; · = no result shown; ! = repeats disagree; [ ] = remark or other dose. Unless noted, the call rests on the fitted dose curve; in most records, active means well fitted curve in the direction sought with a large enough effect; inconclusive means small, poorly fitted or top-dose-only effect, or another doubt; inactive means no such curve, though single readings can be large; an effect the other way counts as inactive or inconclusive.
SMILES,Chronic BCR inh,TDP1 cell noCPT,MCF10A rereplic,IL1B secr inh,SW480 rereplic,DT40 TDP1 CPT
CCOc1cc2[nH]c(=O)n(CCCCC(=O)N3CCN(c4ccccc4)CC3)c(=O)c2cc1OCC,3%,5.2µM*,·,·,·,?
NC(CP(=O)(O)O)C(=O)O (configuration not stated),·,-4%,·,·,·,-2%
CCOc1cc(-c2ccc(N)c(OCC)c2)ccc1N,-11%,?,4%,-2,21%,12µM*
COc1ccc(CNCCc2c[nH]c3ccccc23)c(OC)c1OC,-1%,12µM*,-17%,-58*,-13%[1.84 µM],16µM*
COc1ccc(CCNCc2c(OC)ccc3ccccc23)cc1,-8%,13µM*,2%,-64*,0%,13µM*
CC(C)(C)c1ccc(OCC(=O)Nc2ccc(Cl)cc2C(=O)c2ccccc2)cc1,·,-78%,·,·,·,?
COc1ccc2c3c1O[C@H]1[C@@H](O)C=C[C@H]4[C@@H](C2)NCC[C@@]341,·,?,·,·,·,-7%[92.5 µM]
CCOc1ccc2nc(NC(=O)c3cccn(Cc4ccccc4)c3=O)sc2c1,-13%,?,·,·,·,?
COc1ccc(C(=O)Nc2ccc3c(c2)N(C)C(=O)c2ccccc2S3)cc1OC,-24%,2.6µM*,·,·,·,2.9µM*
CCn1cc(CN2CCCC(C(=O)c3sccc3C)C2)cn1 (configuration not stated),?,?,-29%,10,-1%,-11%
CCC1CN2CCc3cc(OC)c(OC)cc3C2CC1CC1NCCc2c1[nH]c1ccc(O)cc21 (configuration not stated),·,0.082µM*,?,-101*,?,0.15µM*
COc1ccc2c(c1OC)CN1CCc3cc4c(cc3[C@H]1C2)OCO4,7%,13µM*,-28%,-4,-11%,15µM*
COc1ccc(C(c2nnnn2Cc2ccccc2)N2CCC(n3c(=O)[nH]c4ccccc43)CC2)cc1 (configuration not stated),·,16µM*,·,-1,·,18µM*
O=C(O)c1ccc2[nH]cc(CCCCN3CC=C(c4ccccc4)CC3)c2c1,·,-11%,0%,·,-4%,10%
CC(=O)C1(c2ccccc2)CCN(C(=O)C2CCC(=O)N(CCc3cccc(F)c3)C2)CC1 (configuration not stated),8%,23µM*,0%,9,-3%,-68%
O=C(/C=C/c1c[nH]c2ccccc12)c1c(O)n(CCc2ccccc2)c(=O)[nH]c1=O,-1%,-14%,16µM*,·,18µM*,2%
CSc1ccc(C(=O)C2CCCN(Cc3cc4ccccc4[nH]3)C2)cc1 (configuration not stated),?,?,1%[9.22 µM],-100*,8%,?
COc1ccccc1Cn1c(SCC#N)nc2cc(C(=O)N3CCC4(CC3)OCCO4)ccc2c1=O,2%,?,14%,?,1%,0%
CC12CCC(O)CC1CCC1C2CCC2(C)C(C3=CC(=O)OC3)CCC12O (configuration not stated),·,?,?,-65*,5.8µM*,?
CC(C)(C)NC(=O)CN1CCCN(C(=O)COc2ccc(Cl)c3ccccc23)CC1,?,?,12%,0,0%,?
COP(=O)(OC)C(Nc1ccccc1)c1ccccc1 (configuration not stated),3%,3%,11%,13,6%,-15%
COC1=C[C@@H]2C3=C([C@@H]2C1=O)[C@@H](NC(C)=O)CCc1cc(OC)c(OC)c(OC)c13,7%,-19%,-7%,10,-37%,-4%
O=S(=O)(c1ccc(F)cc1)N1CN2CCN(C2)C1,4%,?,-1%,2,1%,?

# High-throughput results from PubChem BioAssay.
